Results filed as inconclusive are left out. Where a call stands in place of a potency, no number is given. Calls of active or inactive are those of the source. The call rests on the fitted dose curve; in most records, active means well fitted inhibition curve with a large enough effect; inconclusive means small, poorly fitted or top-dose-only effect; inactive means flat fitted curve, though single readings scatter.
Tested on: SC27B
Experiment: qHTS profiling for inhibitors of Plasmodium falciparum proliferation (AID 504749); further: nearly all actives have a fitted effect of over 60% in size
Conditions: P. falciparum in erythrocytes, SYBR Green DNA, 72 h; series mostly up to 28.7 µM
Summary of the method: (§1)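 Fluorescence of SYBR Green-bound parasite DNA, read at 485/535 nm, served as the growth measure. Infected erythrocytes were cultured with compound 72 h; artemisinin (0.29 uM) and DMSO wells defined the normalization range.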

Compound | Potency
CCC(=O)Nc1ccc(O)cc1 | inactive
O=c1cc[nH]c(=O)[nH]1 | inactive
C=Cc1c(C)c2cc3[nH]c(cc4nc(cc5nc(cc1[nH]2)C(C)=C5CCC(=O)O)C(CCC(=O)O)=C4C)c(C)c3C=C | inactive
CC(O)COc1ccccc1 (stereo not drawn) | inactive
NS(=O)(=O)c1cc2c(cc1Cl)NC(CSCc1ccccc1)=NS2(=O)=O | inactive
CCCCCCCCCCCCCCCCCCOCC(O)CO (stereo not drawn) | inactive
CC1(C)[C@@H]2CC[C@@]1(C)C(=O)C2 | inactive

Tested on: TAB109
Experiment: as above
Conditions: P. falciparum in erythrocytes, SYBR Green DNA, 72 h; series mostly up to 28.7 µM
Summary of the method: as §1

Compound | Potency
CCC(=O)c1ccc(O)cc1 | inactive
Cc1cc(CC(=O)O)n(C)c1C(=O)c1ccc(Cl)cc1 | inactive
CC12CCC(CC1)C(C)(C)O2 | inactive
COc1cc(C(=O)N2CCOCC2)cc(OC)c1OC | inactive
CCCOC(=O)c1ccccc1 | inactive
OCC(O)CN1CCN(c2ccccc2)CC1 (stereo not drawn) | inactive
O=C1NS(=O)(=O)c2ccccc21 | inactive
CC(=O)Oc1ccc(C2(c3ccc(OC(C)=O)cc3)C(=O)Nc3ccccc32)cc1 | inactive
CC(=O)Nc1ccc(/C=N/NC(N)=S)cc1 | inactive
O=C(O)CC(O)C(=O)O (stereo not drawn) | inactive
O=C(CCCN1CCN(c2ccccn2)CC1)c1ccc(F)cc1 | inactive
CC1=C(/C=C/C(C)=C/C=C/C(C)=C/C(=O)O)C(C)(C)CCC1 | inactive
Nc1nc2c(ncn2CCC(CO)CO)c(=O)[nH]1 | inactive
O=C(O)c1ccccn1 | inactive
Nc1ncnc2c1ncn2[C@@H]1O[C@H](CO)[C@@H](O)[C@H]1O | inactive
Cn1c(=O)c2c(ncn2CC2OCCO2)n(C)c1=O | inactive

From PubChem BioAssay (NCATS)
